Source: PubChem BioAssay (National Center for Advancing Translational Sciences (NCATS))
POLH inh = blocks human DNA polymerase eta activity | recombinant Pol eta, fluorescent DNA replication assay | Potency, µM (series often up to 114 µM), for inactives: top-dose activity change, negative = inhibition, actives largely listed as inhibitors | 390,000 compounds, 1.2% hits | AID 588591; note: % is set by controls: 0 for no effect and ±100 for the full control effect
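Pol eta at 10 nM preincubated with compounds 15 min at room temperature; reaction started with fluorescent substrate (50 nM final) and read kinetically at 0 and 10 min.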
Pol beta inh = DNA polymerase beta (human) inhibition | P06746 | Pol beta primer extension/strand displacement, fluorescence kinetic | Potency, µM (highest dose often 114 µM), inactives show top-dose activity change, negative = inhibition, hits mostly inhibitors | 340,000 compounds, 1.3% hits | AID 485314; note: % is set by controls: 0 for no effect and ±100 for the full control effect
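Preincubation: enzyme (10 nM) with compound, 15 min, RT. Reaction: substrate added to 50 nM final. Reads: 0 and 10 min. Analysis: normalized, Hill fit.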
POLI inh = DNA polymerase iota (human) inhibition; Pol iota fluorescent replication assay, 10 min; Q9UNA4; 390,000 compounds, 1% hits; Potency, µM (doses to about 115 µM), for inactives: at the top dose activity, negative = inhibition, usual class: inhibitors
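Pol iota at 10 nM preincubated 15 min with compounds at room temperature; reaction started with fluorescent substrate, 50 nM final. Fluorescence read kinetically at 0 and 10 min; buffer-only wells as negative control.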
FEN1 inhibitor = human FEN1 inhibition | Recombinant FEN1 flap cleavage, fluorescence, 15 min | Potency, µM (doses to about 114 µM), without a hit: at the highest dose activity change, negative = inhibition, most hits filed as inhibitors | 390,000 compounds, 0.35% hits | AID 588795; note: % is set by controls: 0 for no effect and ±100 for the full control effect; nearly all actives have a fitted effect of over 65% in size
Target sequence (P39748 whole entry, looked up): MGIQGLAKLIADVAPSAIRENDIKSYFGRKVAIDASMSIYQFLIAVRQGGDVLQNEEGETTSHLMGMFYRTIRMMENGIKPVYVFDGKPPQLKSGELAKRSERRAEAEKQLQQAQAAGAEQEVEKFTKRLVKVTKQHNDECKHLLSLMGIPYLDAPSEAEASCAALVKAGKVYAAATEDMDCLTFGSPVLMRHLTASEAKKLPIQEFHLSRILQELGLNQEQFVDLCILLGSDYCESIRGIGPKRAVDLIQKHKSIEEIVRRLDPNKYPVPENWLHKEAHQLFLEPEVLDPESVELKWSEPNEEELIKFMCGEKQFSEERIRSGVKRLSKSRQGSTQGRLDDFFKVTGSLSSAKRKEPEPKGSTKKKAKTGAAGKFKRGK
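Read-out was taken twice, immediately and after 15 min, following addition of 50 nM substrate to 10 nM FEN1 that had sat with test compound for 15 min at room temperature. Curves came from a four-parameter Hill model.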
WRN inhibitor = WRN helicase (human) inhibition. Q14191. WRN helicase unwinding, fluorescent forked duplex, kinetic. Potency, µM (top dose mostly 114 µM), for inactives: at the top dose activity change, negative = inhibition, hits mostly inhibitors. 360,000 compounds, 0.46% hits; note: % is set by controls: 0 for no effect and ±100 for the full control effect; nearly all actives have a fitted effect of over 55% in size
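Kinetic red-fluorescence monitoring (525/598 nm) tracks WRN helicase activity after 100 nM fluorophore-quencher forked duplex and 2 mM ATP are added to 20 nM enzyme pretreated 15 min at room temperature with compound.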
Pol kappa inh = DNA polymerase kappa (human) inhibition | purified Pol kappa, fluorescent DNA synthesis assay, 10 min | Potency, µM (top dose mostly 107 µM), inactives show at the top dose activity, negative = inhibition, most hits filed as inhibitors | 400,000 compounds, 0.53% hits | Q9UBT6; note: % is set by controls: 0 for no effect and ±100 for the full control effect
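First, compounds were pin-transferred onto 10 nM Pol kappa. After 15 min at room temperature, substrate was added to 50 nM final. Fluorescence was then measured kinetically at 0 and 10 min.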
* marks the source's active call; other numbers are inactive results; ? = inconclusive; . = not tested or not shown; [ ] = remark or other dose. In the library only some 2.4% were active in any assay of this set; here they are far more common. Calls come from the whole dose curve; as a rule, active = well fitted curve in the direction sought with a large enough effect; inconclusive = small, poorly fitted or top-dose-only effect, or another doubt; inactive = no such curve, though single readings can be large; an effect the other way counts as inactive or inconclusive. Potency is the fitted concentration of half-maximal effect.

SMILES	POLH inh	Pol beta inh	POLI inh	FEN1 inhibitor	WRN inhibitor	Pol kappa inh
CCCC1Nc2ccc(C(=O)O)cc2C2C=CCC12 (configuration not stated)	8.9µM*	35µM*	18µM*	?	?	35µM*
O=C1C(=O)C(c2ccc(O)cc2O)Oc2cc(O)cc(O)c21 (configuration not stated)	.	.	10µM*	20µM*	.	13µM*
O=Cc1cccn1-c1c(C(=O)O)cnn1-c1ccccc1	-8%	2%	36%	17%	-2%	-7%
COc1ccc(-c2n[nH]c(C(F)(F)F)c2-c2cc3ccccc3o2)c(O)c1	-11%	0%	79µM*	-25%	-25%	-3%
Cc1nn(CC(=O)NCc2ccc(OC(C)C)cc2)c(=O)c2c(C)n(-c3ccc(Cl)cc3)nc12	-10%	-11%	1%	-1%	.	-6%[60.1 µM]
Cn1nc(-c2ccc(OCC(=O)Nc3ccccc3)cc2)c2ccccc2c1=O	7%	-21%	5%	5%	-2%	-8%
CCN(c1ccccc1)S(=O)(=O)c1cc(NC(=O)CSc2n[nH]c(=O)[nH]c2=O)ccc1Cl	-6%	5%	-30%	-18%	-2%	-3%
CCOC(=O)c1sc2nc(-c3ccco3)c3c(c2c1N)CC(C)(C)OC3	?	40µM*	-10%	3%	?	-15%
Cc1cc(=O)oc2cc(Oc3ccc([N+](=O)[O-])cc3[N+](=O)[O-])ccc12	?	-4%	79µM*	-7%	-35%[11.6 µM]	-8%
CN(C)[C@@H]1C(=O)C(C(=O)NCN2CCCC2)=C(O)[C@@]2(O)C(=O)C3=C(O)c4c(O)cccc4[C@@](C)(O)C3CC12 (some centres not stated)	.	0.5µM*	.	.	.	.
CCOc1ccc2ccccc2c1/C=N/NC(=O)c1cc(C)[nH]n1	-14%	-4%	24%	-17%	-8%	-3%
COc1ccc2nc(NC(=O)c3nc(S(=O)(=O)Cc4ccccc4F)ncc3Cl)sc2c1	?	5.6µM*	?	5%	.	?
Cc1ccc2oc(C(=O)Nc3ccc(S(=O)(=O)Nc4nccc(C)n4)cc3)cc(=O)c2c1	3%	13%	-4%	-9%	.	-2%
Cc1ccc(C(=O)O)cc1NC(=O)c1nsc2ccccc12	.	79µM*	?	-9%	.	-31%
COc1ccc(C2COc3cc(O)ccc3C2)c(OC)c1O (configuration not stated)	0%	.	79µM*	-5%	4%	9%
CCCC(=O)OCC1CN(Cc2ccco2)S(=O)(=O)c2c(F)cccc2O1 (configuration not stated)	-1%	.	71µM*	-18%	-4%[11.6 µM]	-29%
Cc1ccc(Nc2nc(NCc3ccco3)nc3nccnc23)c(C)c1	.	.	-6%	15%	.	-3%
COC(=O)C1=C[C@@H](C(=O)OC)[C@@H]2C3=C(C(=O)C2(C)C)[C@H](C)n2c(=O)n(C)c(=O)n2[C@@H]3C1	.	.	?	-20%	.	?
CC1=NN(C(N)=S)C(=O)C1N=Nc1ccccc1 (configuration not stated)	-5%	-4%	-14%	1%	5%	8%
